{"source": "ChEMBL document CHEMBL4513216", "about": "“Probing the Open Global Health Chemical Diversity Library for Multistage-Active Starting Points for Next-Generation Antimalarials” (ACS Infect Dis, 2020)", "note": "About 2,700 (4%) of roughly 68,000 compounds showed an effect of 50% or more. This is one part of a sample in which strong results are shown more often than they occur.", "data": [{"test_system": "Plasmodium berghei", "experiment": "Screen against P. berghei liver stage (PbLuc), transformed with Luciferase, at 2uM", "format": "functional, HepG2", "details": "tested at 2 uM", "units": {"INHIBITION": "%"}, "values": [{"smiles": "COc1ccc(OCC(C)NS(C)(=O)=O)cc1", "note": "(stereo not given)", "INHIBITION": 37.05}, {"smiles": "CC(C)OCc1ncn2c1CN(Cc1cccs1)CCC2", "INHIBITION": 16.22}, {"smiles": "CCOc1ccc(Oc2cc(N)ccn2)cc1", "INHIBITION": 4}, {"smiles": "O=C(NCC1CCC2(CCNCC2)CO1)c1cnccn1", "note": "(stereo not given)", "INHIBITION": -13.14}, {"smiles": "Cc1ccc(CN2CCCC23CCN(S(=O)(=O)c2ccccc2)C3)o1", "note": "(stereo not given)", "INHIBITION": -30.74}, {"smiles": "OC1CN(Cc2ccccc2)CCN(c2ccncc2)C1", "note": "(stereo not given)", "INHIBITION": 1.42}, {"smiles": "COC1CN(C(=O)OCC(C)C)CCC(=O)N(C)c2ccccc21", "note": "(stereo not given)", "INHIBITION": -16.76}, {"smiles": "c1cncc(COCC2CN(Cc3ccncc3)Cc3ccnn3C2)c1", "note": "(stereo not given)", "INHIBITION": -34.65}, {"smiles": "CCc1nc(CN2CCN(C(=O)c3csnn3)CC2)cs1", "INHIBITION": 32.64}, {"smiles": "CCn1nc2c(cc1=O)CN(Cc1cc(C)on1)CC2", "INHIBITION": 73.01}, {"smiles": "CS(=O)(=O)N1CCC2(CCN(C(=O)c3cccs3)CC2)CC1", "INHIBITION": 11.79}, {"smiles": "O=C(c1cncs1)N1CCOCC(Cc2ccccn2)C1", "note": "(stereo not given)", "INHIBITION": -11.3}, {"smiles": "COCC1c2c(cnn2C)CCN1Cc1ccsc1", "note": "(stereo not given)", "INHIBITION": -61.95}, {"smiles": "CC(=O)NCCc1cc(N2CCN(C(C)=O)CC2)nc(C2CC2)n1", "INHIBITION": 51.61}, {"smiles": "Fc1ccc(-c2nnc(CN3CCOC(Cn4cncn4)C3)o2)cc1", "note": "(stereo not given)", "INHIBITION": -77.99}, {"smiles": "Cc1nc(CO[C@@H]2CN(Cc3cccnc3)[C@@H]3COC[C@@H]32)cs1", "INHIBITION": 55.66}, {"smiles": "CN(Cc1cccc2ncccc12)C(=O)CCC(F)(F)F", "INHIBITION": -22.2}, {"smiles": "CCOC(=O)C1CCN(C(=O)Cn2ccc3cc(Br)ccc32)CC1", "INHIBITION": 21.14}, {"smiles": "Cc1cc(C)c(CNC(=O)NCc2cc(F)cc(F)c2)c(=O)[nH]1", "INHIBITION": 23.42}, {"smiles": "Cn1[nH]c(C2CCC2)c(-c2ccc3c(c2)OCO3)c1=N", "INHIBITION": 14.06}, {"smiles": "CN1CCC2(CC1)CN(C(=O)c1ccncc1)Cc1ccccc12", "INHIBITION": 56.25}, {"smiles": "CCc1nccn1C1CCCN(C(=O)c2csc(COC)n2)C1", "note": "(stereo not given)", "INHIBITION": 24.15}, {"smiles": "CCc1ccc(CN2CCc3[nH]nc(C(=O)N4CCNC(=O)C4)c3C2)o1", "INHIBITION": -15.83}, {"smiles": "COc1ncccc1CNC(=O)c1c[nH]c(=O)c(Br)c1", "INHIBITION": 37.18}, {"smiles": "O=C(CN1CCc2cncnc2C1)N1CCc2sccc2C1", "INHIBITION": -27.59}, {"smiles": "CC(Cn1cccn1)NC(=O)NCc1cccnc1", "note": "(stereo not given)", "INHIBITION": 61.3}, {"smiles": "Cc1ccc(CN(Cc2ccccn2)C(=O)CCC2CCCN(C)C2)s1", "note": "(stereo not given)", "INHIBITION": 50.59}, {"smiles": "Cc1cc(S(=O)(=O)N2CCCN3CCCC3C2)ccc1F", "note": "(stereo not given)", "INHIBITION": 6.07}, {"smiles": "CSCC(=O)N[C@H]1CN(CC2CCOCC2)C[C@@H]1c1ccccc1", "INHIBITION": 37.15}, {"smiles": "CC[C@@H]1N(Cc2ccc(F)cc2)CCC[C@]12CCC(=O)N2CCOC", "INHIBITION": 1.78}, {"smiles": "NC(=O)c1nc2c(s1)CCN(Cc1ccccc1)CC2", "INHIBITION": -14.74}, {"smiles": "CNS(=O)(=O)CCCN1CCCCCC1c1ccc(C)o1", "note": "(stereo not given)", "INHIBITION": 60.13}, {"smiles": "CN1CCN(CC2(O)CCCN(C(=O)Cc3cccc(O)c3)CC2)CC1", "note": "(stereo not given)", "INHIBITION": 12.6}, {"smiles": "Cc1cnc(CN(C)Cc2cccc(OC(F)(F)F)c2)cn1", "INHIBITION": 8.59}, {"smiles": "Cc1cc(N(C)C)nc(C2(C)CCCN2C(=O)c2cncnc2C)n1", "note": "(stereo not given)", "INHIBITION": 14.05}, {"smiles": "CO[C@@H]1CC[C@H]2[C@H]1OCCN2CCOCc1ccccc1", "INHIBITION": 3.11}, {"smiles": "CCC1CC(=O)NCc2nc3sc(C)cn3c21", "note": "(stereo not given)", "INHIBITION": -18.57}, {"smiles": "COc1ncc(CN(C)C(C)c2cccnc2)cn1", "note": "(stereo not given)", "INHIBITION": 40.8}, {"smiles": "CN(CC(=O)NC(C)(C)C)Cc1nc(-c2ccccc2)c[nH]1", "INHIBITION": -20.91}, {"smiles": "CN(CCCSc1ccccc1)C(=O)Cn1ncc(N(C)C)cc1=O", "INHIBITION": 8.2}, {"smiles": "COCCO[C@H]1CCN(C(=O)c2cnoc2C)[C@H]1Cc1cnn(C)c1", "INHIBITION": 63.06}, {"smiles": "COC(=O)C(c1cc(F)ccc1F)N(C)C(=O)c1cnc(C)cn1", "note": "(stereo not given)", "INHIBITION": 60.09}, {"smiles": "O=C(c1cscn1)N1CC[C@@H]2[C@@H]1CCN2c1ccccn1", "INHIBITION": 36.03}, {"smiles": "CC(=O)N1Cc2ccccc2C[C@H]1C(=O)N(C)Cc1ccccn1", "INHIBITION": 58.12}, {"smiles": "COc1ncc(-c2ccc(C(N)=O)cc2)c(OC)n1", "INHIBITION": 29.41}, {"smiles": "Cn1cnnc1C1CCN(C(=O)Cc2ccc3c(c2)OCCO3)CC1", "INHIBITION": 5.14}, {"smiles": "CSCC[C@H](N)c1nnc(SCc2cc(C)ccc2C)o1", "INHIBITION": 17.15}, {"smiles": "CC(C)(C)OC(=O)N1CCCN(c2nnc(C3CC3)s2)CC1", "INHIBITION": 34.69}, {"smiles": "Cc1cccc(-c2noc(CN3CC(n4cccn4)C3)n2)c1", "INHIBITION": -15.28}, {"smiles": "OCCN1CC2(CCN(c3ccccc3)C2)C1", "INHIBITION": -55.62}, {"smiles": "CCC(CC)c1cc(CNC(=O)N2CCOC(C)C2)on1", "note": "(stereo not given)", "INHIBITION": -40.76}, {"smiles": "CN(Cc1noc(C2CC2)n1)C1CCCN(c2cccnn2)C1", "note": "(stereo not given)", "INHIBITION": -13.24}, {"smiles": "Cc1nc(C)c(C(=O)N2CCc3c(C)cccc32)o1", "INHIBITION": 43.28}, {"smiles": "Cc1nc(C2CCCN(C(=O)c3cccc4c3OCO4)C2)sc1C", "note": "(stereo not given)", "INHIBITION": 7.71}, {"smiles": "CCCN1C[C@@H]2CC[C@H]1CN(C(=O)c1ccc(N(C)CCO)cc1)C2", "INHIBITION": 6.73}, {"smiles": "O=C1[C@H]2CN(C3CCOCC3)C[C@H]2CN1Cc1cccc(F)c1", "INHIBITION": 66.67}, {"smiles": "COCC1CCCN(C(=O)c2ccccc2NCc2cccnc2)C1", "note": "(stereo not given)", "INHIBITION": 22.39}, {"smiles": "CCOC(=O)c1cc2n(n1)CCCO2", "INHIBITION": 4.95}, {"smiles": "CNC(=O)CCN(C)c1nc(-c2ccncc2)nc2c1CCNC2", "INHIBITION": 24.54}, {"smiles": "COc1cccc(CN(C)Cc2[nH]c3ccccc3c2C)c1O", "INHIBITION": 33.32}, {"smiles": "CCCS(=O)(=O)N1C[C@@H](c2nc(C)no2)C[C@H]2OCC[C@H]21", "INHIBITION": -27.12}, {"smiles": "CN(C)Cc1ccc(C2CCCCN2C(=O)c2cccnn2)cc1", "note": "(stereo not given)", "INHIBITION": -9.15}, {"smiles": "CC(C)(C)c1cn(C2CCN(C(=O)c3cnccn3)CC2)nn1", "INHIBITION": 50.4}, {"smiles": "CC(C)CC(O)C1CCN(C(=O)c2ccc(C(F)(F)F)nc2O)CC1", "note": "(stereo not given)", "INHIBITION": 72.05}, {"smiles": "CCC(CO)N(Cc1ccco1)Cc1c(C)nn(C)c1Cl", "note": "(stereo not given)", "INHIBITION": -10.67}]}]}
